According to PubChem BioAssay AID1159580 (chemical genetic matrix, 2015):
In all, about 5,500 compounds went through this assay and about 2,000 (36%) were called active. Inconclusive results (about 18%) are left out. No stated cut-off is given here; in the data, active means normalized growth mostly below about 0.91 (no sharp cut-off); inconclusive means no clear call, values can overlap the other calls; inactive means mostly above about 0.92. This is one part of the list.

Assay: chemical genetic growth profiling, strain panel (AID 1159580);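 further: tested at 20 µM; growth read once vehicle control cultures reached saturation at 30 °C; 1 = growth at the plate median or of vehicle wells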
Settings: S. cerevisiae deletion strains, growth OD

Measured: normalized growth

Cc1nc(-c2cccnc2)nc(NCc2ccccc2)c1Cl
inactive: locus YAR019C, strain CDC15, stronger effect = lower value 0.943 | locus YBL105C, strain PKC1, stronger effect = lower value 0.945 | locus YBR135W, strain CKS1, stronger effect = lower value 0.941 | locus YBR136W, strain MEC1, stronger effect = lower value 0.919 | locus YBR160W, strain CDC28, stronger effect = lower value 0.955 | locus YDL017W, strain CDC7, stronger effect = lower value 0.943 | locus YDL028C, strain MPS1, stronger effect = lower value 0.926 | locus YDL101C, strain DUN1, stronger effect = lower value 0.938 | locus YDL108W, strain KIN28, stronger effect = lower value 0.924 | locus YDL132W, strain cdc53, stronger effect = lower value 0.939 | locus YDL214C, strain PRR2, stronger effect = lower value 0.866 | locus YDR052C, strain DBF4, stronger effect = lower value 0.945 | locus YDR054C, strain cdc34, stronger effect = lower value 0.933 | locus YDR226W, strain ADK1, stronger effect = lower value 0.951 | locus YDR477W, strain SNF1, stronger effect = lower value 0.887 | locus YER123W, strain YCK3, stronger effect = lower value 0.784 | locus YER133W, strain GLC7, stronger effect = lower value 0.853 | locus YFL009W, strain cdc4, stronger effect = lower value 0.932 | locus YFL029C, strain CAK1, stronger effect = lower value 0.941 | locus YFR003C, strain YPI1, stronger effect = lower value 0.943 | locus YFR019W, strain FAB1, stronger effect = lower value 0.946 | locus YFR028C, strain CDC14, stronger effect = lower value 0.931 | locus YGR040W, strain KSS1, stronger effect = lower value 0.841 | locus YGR052W, strain FMP48, stronger effect = lower value 0.937 | locus YGR092W, strain DBF2, stronger effect = lower value 0.8 | locus YHR030C, strain SLT2, stronger effect = lower value 0.936 | locus YHR079C, strain IRE1, stronger effect = lower value 0.887 | locus YHR082C, strain KSP1, stronger effect = lower value 0.935 | locus YHR205W, strain SCH9, stronger effect = lower value 0.886 | locus YIL147C, strain SLN1, stronger effect = lower value 0.929 | locus YJL095W, strain BCK1, stronger effect = lower value 0.923 | locus YJL128C, strain PBS2, stronger effect = lower value 0.907 | locus YJL157C, strain FAR1, stronger effect = lower value 0.877 | locus YJR016C, strain ILV3, stronger effect = lower value 0.935 | locus YJR066W, strain TOR1 (second series), stronger effect = lower value 0.884 | locus YJR066W, strain TOR1, stronger effect = lower value 0.922 | locus YKL048C, strain ELM1, stronger effect = lower value 0.94 | locus YKL067W, strain YNK1, stronger effect = lower value 0.89 | locus YKL101W, strain HSL1, stronger effect = lower value 0.892 | locus YKL193C, strain SDS22, stronger effect = lower value 0.937 | locus YKL203C, strain TOR2, stronger effect = lower value 0.923 | locus YLR133W, strain CKI1, stronger effect = lower value 0.913 | locus YLR403W, strain SFP1, stronger effect = lower value 0.849 | locus YML070W, strain DAK1, stronger effect = lower value 0.847 | locus YMR001C, strain CDC5, stronger effect = lower value 0.938 | locus YMR205C, strain PFK2 (second series), stronger effect = lower value 0.897 | locus YMR277W, strain FCP1, stronger effect = lower value 0.943 | locus YNL006W, strain LST8, stronger effect = lower value 0.954 | locus YNL020C, strain ARK1, stronger effect = lower value 0.885 | locus YNL161W, strain CBK1, stronger effect = lower value 0.952 | locus YNL183C, strain NPR1, stronger effect = lower value 0.898 | locus YNL207W, strain RIO2, stronger effect = lower value 0.922 | locus YNL222W, strain SSU72, stronger effect = lower value 0.942 | locus YNL307C, strain MCK1 (second series), stronger effect = lower value 0.899 | locus YOL078W, strain AVO1, stronger effect = lower value 0.941 | locus YOL136C, strain PFK27, stronger effect = lower value 0.877 | locus YOR061W, strain CKA2, stronger effect = lower value 0.89 | locus YOR119C, strain RIO1, stronger effect = lower value 0.889 | locus YOR231W, strain MKK1, stronger effect = lower value 0.9 | locus YOR329C, strain SCD5, stronger effect = lower value 0.948 | locus YPL031C, strain PHO85, stronger effect = lower value 0.82 | locus YPL153C, strain RAD53, stronger effect = lower value 0.841 | locus YPL204W, strain HRR25, stronger effect = lower value 0.856 | locus YPL209C, strain IPL1, stronger effect = lower value 0.942 | locus YPL256C, strain CLN2, stronger effect = lower value 0.908 | locus YPR025C, strain CCL1, stronger effect = lower value 0.951 | locus YPR106W, strain ISR1, stronger effect = lower value 0.953 | locus YPR111W, strain DBF20, stronger effect = lower value 0.942 | strain NNK1, stronger effect = lower value 0.94 | strain TSCII, stronger effect = lower value 0.934
active: locus YLR113W, strain HOG1, stronger effect = lower value 0.846
